Screening data as filed in PubChem BioAssay.
Caspase-1 inhib: qHTS Assay for Allosteric/Competitive Inhibitors of Caspase-1 | Caspase-1 enzyme, Ac-WEHD-AFC fluorogenic rate | Potency, µM (highest dose often 57.5 µM), inactives show top-dose activity change, negative = inhibition, most hits filed as inhibitors | 75,000 tested, 0.03% active;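 further: plate controls were vehicle for no effect and no substrate for full effect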
TSHR agonist: qHTS Assay for Agonists of the Thyroid Stimulating Hormone Receptor | Potency, µM (series often up to 57.1 µM), inactives show at the highest dose activation, hits mostly activators | 73,000 tested, 0.48% active | Thyrotropin receptor (Homo sapiens), P16473 | HEK293-CNG-TSHR cells (CNG channel as cAMP sensor), membrane potential dye, cAMP | AID 926, 2007; active means well fitted activation curve with a large enough effect in the main read-out, with a control signal flat, not every such curve was filed as active; inconclusive means small, poorly fitted or top-dose-only effect, or a change in a side signal; inactive means no such curve, though single readings can be large or run the other way; % of control where 0% means no effect;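 further: the control signal comes from parental cells without the receptor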
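HEK 293 cells stably expressing TSHR and a modified CNG channel, with CNG-only parental cells as counterscreen, were preloaded 60 min at room temperature with membrane potential dye containing 100 uM RO 20-1724. Compound exposure was 30 min, and depolarization was read as fluorescence at 590 nm.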
Casp7 inh: qHTS Assay for Allosteric/Competitive Inhibitors of Caspase-7; 75,000 tested, 0.02% active; recombinant caspase-7, Ac-DEVD-AFC fluorescence rate; Potency, µM (doses to about 57.5 µM), for the others: at the top dose activity change, negative = inhibition, most hits filed as inhibitors; active means well fitted inhibition curve with a large enough effect in the main read-out, with a control signal flat, not every such curve was filed as active; inconclusive means small, poorly fitted or top-dose-only effect, or a change in a side signal; further: % of control where 0% means no effect
ERK AVP block: qHTS Assay for Inhibitors of the ERK Signaling Pathway using a Homogeneous Screening Assay | HEK293-V1b, vasopressin-stimulated pERK AlphaScreen | Potency, µM (doses to about 57.5 µM), inactives show at the highest dose activity, negative = inhibition, hits mostly inhibitors | 72,000 tested, 0.99% active; further: on the % scale 0 is the no-effect control and ±100 the full control effect; nearly all actives have a fitted effect of over 55% in size
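HEK293 cells stably expressing V1b receptor, preincubated 30 min at 37 °C with compound, then stimulated 5 min with 25 nM vasopressin. Phospho-ERK by AlphaScreen SureFire after 5 h RT; normalized to DMSO and vasopressin; AC50 by Hill fit.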
HEK293 cAMP cs: qHTS Assay for Agonists of the Thyroid Stimulating Hormone Receptor: Activators of Intracellular cAMP Concentrations in Parental HEK 293; Potency, µM (doses to about 57.1 µM), inactives show top-dose activation, actives largely listed as activators; AID 938, 2007; 73,000 tested, 2.5% active; parental HEK293 CNG cAMP sensor, membrane potential fluorescence; further: % of control where 0% means no effect; nearly all actives have a fitted effect of over 55% in size
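Parental HEK 293 cells stably expressing a modified CNG channel (no TSHR) report cAMP rise as membrane depolarization. Membrane potential dye with 100 uM RO 20-1724 was loaded for 60 min at room temperature, then compound added for 30 min; fluorescence read at 590 nm.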
ALOX15 inhib: qHTS Assay for Inhibitors of 15-hLO (15-human lipoxygenase). AID 887, 2007. purified 15hLO-1, xylenol orange hydroperoxide absorbance. 74,000 tested, 1.4% active. Polyunsaturated fatty acid lipoxygenase ALOX15 (Homo sapiens), P16050. Potency, µM (doses to about 57.1 µM), for inactives: top-dose activity change, negative = inhibition, usual class: inhibitors; further: on the % scale 0 is the no-effect control and ±100 the full control effect; nearly all actives have a fitted effect of over 55% in size
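Purified human 15hLO-1 (40 nM final) in 25 mM Hepes pH 7.5, 0.01% Triton X-100 was preincubated with compound 15 min at room temperature, then reacted 6 min with 50 uM arachidonic acid; hydroperoxide detected by Fe-XO, 573/405 nm absorbance ratio.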
* hit, by the source's call; ? = inconclusive; · = no result shown; [ ] = dose if it differs, or a comment. In the library only some 4.8% were active in any assay of this set; here they are far more common. Unless noted, the call rests on the fitted dose curve; in most records, active means well fitted curve in the direction sought with a large enough effect; inconclusive means small, poorly fitted or top-dose-only effect, or another doubt; inactive means no such curve, though single readings can be large; an effect the other way counts as inactive or inconclusive. Potency means the concentration at half of the fitted maximal effect.

SMILES	Caspase-1 inhib	TSHR agonist	Casp7 inh	ERK AVP block	HEK293 cAMP cs	ALOX15 inhib
Cc1ccc(S(=O)(=O)Cn2nnnc2C(CC(C)C)N2CCN(c3ccc(F)cc3)CC2)cc1 (stereo not given)	-2%	2%	-1%	-16%	14%	-4%
COC(=O)C1=C(C)NC(C)=C(C(=O)OCCN(C)Cc2ccccc2)C1c1cccc([N+](=O)[O-])c1 (stereo not given)	-4%	·	0%	?	·	-28%
CC1CC(C)CN(C(=O)COC(=O)c2cc3ccccc3cc2O)C1 (stereo not given)	-3%	?	-7%	-7%	32µM*	-19%
O=C(c1cc(-c2ccco2)on1)N1CCN(c2ccccc2)CC1	-2%	16%	-5%	-9%	23%	-6%
CCN1C(=O)c2cccc3c(S(=O)(=O)Nc4ncccc4C)ccc1c23	·	10%	?	25µM*	10%	?
C=CC[C@@H]1C=C[C@@H](O/N=C2/[C@H]3O[C@@H]3[C@@H](O)[C@H]3[C@H]2CCn2c(=O)n(-c4ccccc4)c(=O)n23)[C@@H](CO)O1	0%[11.5 µM]	3%[11.4 µM]	-9%[11.5 µM]	6%[11.5 µM]	-3%[11.4 µM]	5%[11.4 µM]
O=C(c1cnccn1)N1CCC2(CC1)CCN(c1ccncc1)CC2	2%	-1%	0%	2%	4%	8%
N#Cc1c(-c2ccco2)c2c([nH]c1=S)CCCC2	?	4%	-26%	?	-1%	16µM*
COc1ccc(C(=O)Nc2ccc(-c3ccc(C)o3)cc2)cc1S(=O)(=O)N1CCOCC1	-4%	17%	-2%	2µM*	18%	-29%
CC(=O)Nc1ccc(C(=O)Nc2ccc(S(=O)(=O)NCC3CCCO3)cc2)cc1 (stereo not given)	-2%	-6%	0%	-1%	7%	-6%
Cc1ccc(Cn2nnc3c(=O)n(Cc4cc(C)ccc4C)cnc32)cc1	-2%	?	-1%	-18%	3.2µM*	-10%
CCNc1nc(Oc2ccc(C(=O)OCC)cc2)nc(SC)n1	-5%	?	-4%	6%	?	-7%
O=c1cnc2cnc(Oc3ccccc3)nc2n1C1CC1	-1%	6%	-5%	-20%	4%	8%
CCN(C(=O)CN1CCN(c2ccc(O)cc2)CC1)c1c(N)n(Cc2ccccc2)c(=O)[nH]c1=O	-6%	8%	-12%	-3%	2%	?
O=C(/C=C/Nc1ccc(F)c(Cl)c1)c1ccco1	-13%	31%	-22%	?	22%	25µM*
O=C(CCCOc1ccc(Cl)cc1Cl)N1CCN(c2ccccn2)CC1	-3%	?	-5%	40µM*	?	-16%
CC(C)OC(=O)CSc1nc2cccnc2n1C1CCCCC1	-5%	?	4%	20%	16µM*	-17%
CS(=O)(=O)Nc1ccc([N+](=O)[O-])cc1OC1CCCCC1	-2%	?	-1%	10%	?	?
CCn1c(SCc2nc3ccccc3c(=O)[nH]2)nc2ccccc2c1=O	-1%	?	-2%	7.9µM*	?	1%
Nc1ncnc2c1ncn2[C@@H]1O[C@H](COP(=O)(O)O)[C@@H](O)[C@@H]1O	-2%[25.7 µM]	-5%[25.6 µM]	1%[25.7 µM]	-26%[25.7 µM]	-7%[25.6 µM]	7%[25.6 µM]
Oc1cccc(Nc2ccccc2)c1	-3%	?	-2%	2%	-17%	-6%
CCc1cc(C=NC2CCCCC2)c(O)s1	2%	·	-2%	?	27%	13µM*
CC[C@]1(O)C[C@H]2CN(CCc3c([nH]c4ccccc34)[C@](C(=O)OC)(c3cc4c(cc3OC)N(C)[C@@H]3[C@](O)(C(=O)OC)[C@H](OC(C)=O)[C@]5(CC)C=CCN6CC[C@]43[C@@H]65)C2)C1	7%	·	-1%	?	8%	?
CCCN(Cc1cc2cc(C)ccc2[nH]c1=O)S(C)(=O)=O	-1%	5µM*	-2%	-17%	10%	-13%
c1ccc(CN2CCN(CCCNc3ccc4nnc(-c5ccccc5)n4n3)CC2)cc1	3%	-27%	-4%	40µM*	8%	-17%
SMILES	Caspase-1 inhib	TSHR agonist	Casp7 inh	ERK AVP block	HEK293 cAMP cs	ALOX15 inhib
OC[C@@H]1O[C@@H](n2cnc3c(NC4CCCCC4)ncnc32)[C@@H](O)[C@H]1O	-1%	·	-2%	-27%	21%	-6%
Cc1ccc2c(c1)N(CC(=O)N1CCN(c3nc4ccccc4s3)CC1)C(=O)C(C)O2 (stereo not given)	-4%	?	2%	?	6.3µM*	-3%
Cc1onc(-c2ccccc2Cl)c1C(=O)Nc1cccc2cccnc12	-2%	?	-1%	9%	?	-17%
CC(=O)N(CCP(=O)(c1ccccc1)c1ccccc1)Cc1ccco1	-3%	?	1%	?	32µM*	6%
COc1ccc(CNc2ccnc(-c3ccccc3C(F)(F)F)n2)c(OC)c1	0%	?	0%	-9%	7.9µM*	?
Cc1nc(Nc2ccc3c(c2)OCCO3)c2oc3ccccc3c2n1	-2%	·	-1%	16µM*	9%	-26%
CC(=O)c1c(C(C)=O)c(C)n(NC(=O)c2ccccc2O)c1C	-2%	-20%	-1%	-15%	-3%	-2%
Cc1ccc(-c2nnc3ccc(SC(C)C(=O)O)nn23)cc1 (stereo not given)	-2%	?	2%	·	?	10µM*
c1ccc(CCc2ccccc2-c2nc(-c3ccccn3)no2)cc1	-2%	?	-2%	8%	25µM*	?
CCOC(=O)c1cc(-c2ccco2)nc2c1c(C)nn2-c1ccccc1	-9%	3.2µM*	-13%	-21%	17%	-28%
Cc1c(C(=O)O)c2cc(O)ccc2n1-c1ccccc1	0%	-1%	1%	12%	8%	1%
O=C(O)CCCC[C@H]1CCSS1	1%	10%	-1%	-2%	15%	8%
O=C1C=CC2=C3c4cc(O)c(O)cc4C[C@@]3(O)COC2=C1O	·	5%	·	·	1%	·
COc1cccc(-c2ccc3ncnc(NCc4cccs4)c3c2)c1	-4%	?	-2%	16µM*	?	3%
C=CCn1c(SCC(=O)NCc2ccco2)nc2sc3c(c2c1=O)CCC3	-4%	?	-3%	?	?	3%
Cc1sc2ncnc(NCc3ccco3)c2c1C	-5%	?	-18%	?	?	?
COc1ccc(-c2oc3ccccc3c(=O)c2O)cc1	-2%	·	0%	-21%	·	1%[25.6 µM]
